From PubChem
Compounds with a hit are over-represented: about 12% of the library has one in this group of screens.
BAZ2B block: blocks human BAZ2B; AID 504333; actives 4.4% (n = 360,000); Q9UIF8; AlphaScreen BAZ2B-H3K14Ac peptide displacement; Potency, µM (doses to about 114 µM), actives largely listed as inhibitors; further: nearly all actives have a fitted effect of over 60% in size
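Compounds, titrated to a top concentration of 110 uM, were incubated 30 min at room temperature with preformed BAZ2B/acetyl-K14 H3 peptide complex (50 nM each). Proximity signal was measured by AlphaScreen after 20 min with beads.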
HP1b binding inh: HP1-beta chromodomain-methylated histone interaction inhibition; AID 540317; actives 0.56% (n = 390,000); Potency, µM (top dose mostly 114 µM), hits mostly inhibitors; P83916; AlphaScreen HP1-beta / biotin-H3K9me3 peptide binding; further: nearly all actives have a fitted effect of over 70% in size
Target sequence (P83916 whole entry, looked up): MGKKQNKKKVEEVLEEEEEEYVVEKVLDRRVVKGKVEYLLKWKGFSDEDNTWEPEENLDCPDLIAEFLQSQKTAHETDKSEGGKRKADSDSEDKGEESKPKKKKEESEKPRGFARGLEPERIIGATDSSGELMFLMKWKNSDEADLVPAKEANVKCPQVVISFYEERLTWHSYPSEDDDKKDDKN
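Compound inhibition of the preformed complex between 50 nM HP1-beta and 50 nM biotinylated H3K9me3 peptide was read by AlphaScreen. Buffer was PBS pH 7.4 with 0.01% Tween-20. Incubations ran 30 min at room temperature, with 10 ug/mL donor/acceptor beads.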
PI5P4Ka inh: inhibitors of human PI5P4K alpha; max response, %; actives 1.2% (n = 330,000); PI5P4Kalpha enzyme, ADP-Glo luminescence, 60 min; active compounds read low; P48426; active means max response of -50% or lower; inconclusive means between -30% and -50%; inactive means -30% or higher; further: value at the top dose of about 77 µM
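Luminescence from ADP-Glo served as readout of PI5P4Kalpha activity in a qHTS format. Reaction: enzyme, substrate, compound, ATP at 5 microM final, 60 min at RT.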
PLK1 PBD inh: blocks phosphopeptide binding to human PLK1 polo-box domain | actives 2.8% (n = 360,000) | AID 720504 | P53350 | Potency, µM, hits mostly inhibitors | Plk1 PBD binding of FITC phosphopeptide, fluorescence polarization; further: series mostly up to about 57 µM; nearly all actives have a fitted effect of over 65% in size
JMJD2A Tudor inh: blocks the human JMJD2A Tudor domain; Potency, µM (doses to about 114 µM), most hits filed as inhibitors; AID 504339; AlphaScreen JMJD2A-Tudor / H3K4me3 peptide binding; O75164; actives 4.4% (n = 390,000); further: nearly all actives have a fitted effect of over 50% in size
G9a inh: blocks human histone lysine methyltransferase G9a. Q96KQ7. G9a H3K9 monomethylation, AlphaScreen, 2 h. Potency, µM (titrated, usually from 102 µM), usual class: inhibitors. actives 8.8% (n = 350,000). AID 504332; further: nearly all actives have a fitted effect of over 75% in size
Target sequence (Q96KQ7 913-1193 limits assumed): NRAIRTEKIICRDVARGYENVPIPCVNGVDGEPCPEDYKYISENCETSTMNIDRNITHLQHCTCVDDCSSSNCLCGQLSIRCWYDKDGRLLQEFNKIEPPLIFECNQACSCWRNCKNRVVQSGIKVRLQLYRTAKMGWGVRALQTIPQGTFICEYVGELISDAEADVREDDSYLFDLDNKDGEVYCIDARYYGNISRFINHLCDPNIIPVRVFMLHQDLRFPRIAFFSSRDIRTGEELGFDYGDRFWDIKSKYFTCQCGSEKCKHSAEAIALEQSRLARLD
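Chemiluminescent proximity detection of H3K9 monomethylation, read after 10 min bead incubation in the dark. Reaction: 20 nM G9a, 500 nM biotin-H3K9 peptide, 20 uM SAM cofactor, 2 h, room temperature, following 15 min enzyme-compound preincubation.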
Hits are given with their value; i = inactive; ? = inconclusive; nt = no result given; [ ] = remark or other dose. Unless noted, the call rests on the fitted dose curve; in most records, active means well fitted curve in the direction sought with a large enough effect; inconclusive means small, poorly fitted or top-dose-only effect, or another doubt; inactive means no such curve, though single readings can be large; an effect the other way counts as inactive or inconclusive.

SMILES | BAZ2B block | HP1b binding inh | PI5P4Ka inh | PLK1 PBD inh | JMJD2A Tudor inh | G9a inh
COc1ccc2c(c1)cc(CNc1ccc(OC)c(OC)c1)c(=O)n2CC(=O)Nc1ccccc1C | i | i | nt | nt | i | ?
COc1ccc(C)cc1NC(=O)CN1CCN(c2ccccn2)CC1 | i | i | i | 27µM | ? | i
Cc1ccc(C)n1NC(=O)c1cccs1 | i | i | ? | i | i | i[12.7 µM]
O=C(C1CC1)N(CCN(Cc1ccccc1)C(=O)C1CC1)Cc1ccccc1 | i | i | i | 27µM | i[11.4 µM] | nt
CS(=O)(=O)c1ccc(S(=O)CC(=O)OCc2ccccc2)c([N+](=O)[O-])c1 (configuration not stated) | i | i | i | 2.4µM | i | 10µM
O=C(NCC1CCCO1)C1CCN(S(=O)(=O)N2CCCC2)CC1 (configuration not stated) | i | i | nt | i | i | i[12.7 µM]
CCC[C@H](N[C@@H](C)C(=O)N1[C@@H]2CCCC[C@H]2C[C@H]1C(=O)O)C(=O)OCC | nt | nt | nt | nt | nt | i
O=C(N/N=C/c1cc2c(cc1Br)OCO2)c1cccnc1 | i | i | i | i | i | i
O=C(CN1C(=O)CC(c2ccco2)Sc2ccccc21)Nc1ccccc1F (configuration not stated) | ? | i | ? | i | ? | ?
Cc1cc(C)nc(NS(=O)(=O)c2ccc(NC(=O)CN3C(=O)c4ccccc4C3=O)cc2)n1 | i | nt | nt | nt | nt | ?
CCOc1ccc(/C=N/Nc2ccccc2)cc1 | i | i | i | i | i | 25µM
O=C(Nc1ccc(Cl)cc1)Nc1nnc(-c2ccncc2)s1 | i | i | i | i | i | i
C=CCOCC(O)Cn1c(N2CCCC2)nc2c1c(=O)[nH]c(=O)n2C (configuration not stated) | i | i | i | i | i | i
Cc1nnc(SCc2cc(=O)n3cccc(C)c3n2)s1 | i | i | nt | nt | i | i
COc1ccc(CCn2cc3c(c2-c2ccccc2Br)c(=O)n(C)c(=O)n3C)cc1OC | i | i | nt | nt | ? | ?
Cc1nnc(SCC(=O)Nc2ccc(Br)cn2)[nH]c1=O | i | i | i | i | i | 50µM
COc1cccc(NC(=O)NC2CCN(CC(=O)Nc3ccccc3[N+](=O)[O-])CC2)c1 | i | i | i | i | ? | i
COc1ccc(-n2nnnc2C2CCN(S(=O)(=O)c3ccc(NC(C)=O)cc3)CC2)cc1 | i | i | nt | nt | i | i
Cc1onc(-c2ccccc2)c1C(=O)NNC(=S)NC(=O)/C=C/c1cccs1 | i | i | i | i | i | 13µM
CCCNC(=O)C1(C)CCN(C(=O)c2cccc(C#N)c2)C1 (configuration not stated) | nt | nt | i | i | nt | nt
CC(C(=O)Nc1ccccc1F)N1CCN(C)CC1 (configuration not stated) | 50.1µM | nt | nt | nt | nt | ?
Cc1ccc2c(c1)c1c(n2CC(O)Cn2c(C)nc3ccccc32)/C(=N\O)CCC1 (configuration not stated) | ? | i | i | i | ? | 18µM
COc1cc([N+](=O)[O-])cc(/C=N/NC(=O)c2cc(-c3ccccc3)nc3ccccc23)c1O | 50µM | i | -57 | i | 79µM | i
CCSc1nnc2ccc(-c3ccc(OC)c(OC)c3)nn12 | i | i | i | 21.2µM | ? | i
COc1ccc(NC(=O)NCCCN2CCCC2=O)cc1 | i | i | i | i | i | ?
SMILES | BAZ2B block | HP1b binding inh | PI5P4Ka inh | PLK1 PBD inh | JMJD2A Tudor inh | G9a inh
CCOc1ccc(NC(=O)CN(C)Cc2cc(=O)n3c(-c4ccccc4)csc3n2)cc1OCC | ? | i | i | i | i | 50.1µM
O=[N+]([O-])c1nn(-c2ccc(Cl)cc2)n(O)c1=NCc1cccnc1 | ? | i | i | i | ? | ?
O=C(N=C1SC2CS(=O)(=O)CC2N1Cc1ccccc1Cl)C1CCCO1 (configuration not stated) | i | i | i | i | i | i
CC(C)(C)NC(=O)CCc1nnc(Cc2c[nH]c3ccccc23)o1 | i | i | i | i | i | 45µM
Cc1ccc(-n2nc3c(c2NC(=O)CC(C)C)CS(=O)C3)cc1 (configuration not stated) | i | i | i | i | i | 32µM
CCc1cc(CNC(=O)c2ccc(OC3CCN(CCc4ccccc4)CC3)cc2)on1 | ? | i | i | i | i | i
COc1cc(/C=C(\C#N)C(=O)c2c[nH]c3ccccc23)cc(OC)c1O | nt | ? | -75 | i | 50µM | 11µM
COc1ccc(-c2nc3cnc(N4CCOCC4)nc3n(Cc3cccc(OC)c3)c2=O)cc1 | nt | nt | nt | nt | nt | i[0.501 µM]
CCN(CC)S(=O)(=O)c1ccc(Oc2ccc(S(=O)(=O)N(CC)CC)cc2)cc1 | i | i | nt | i | i | i
O=C(COC(=O)c1cc(-c2ccccc2)nc2c(Cl)cccc12)c1ccc(F)cc1 | i | i | nt | nt | i | i
CC1=C(C(=O)Nc2ccccc2)C(c2ccco2)C(C#N)=C(SCc2ccccc2)N1 (configuration not stated) | i | nt | nt | nt | nt | ?
CSc1ccc(NC(=O)Nc2ccc(C(=O)NCC(=O)O)cc2)cc1 | 50µM | i | ? | i | 56µM | 35µM
COc1ccc(N2CCN(C(=O)CCNC(=O)c3ccc(C(C)(C)C)cc3)CC2)cc1 | ? | i | i | i | ? | 44.7µM
C/C(=N\NC(=O)c1cccc(N/N=C(\C)c2cc(O)ccc2O)c1)c1cc(O)ccc1O | 11µM | ? | i | i | 13µM | ?
CCCC1(C(=O)OC)NC(c2ccc(OC)cc2OC)C2C(=O)N(c3cccc(C(C)=O)c3)C(=O)C21 (configuration not stated) | i | i | i | i | i | i
Cc1ccc(NC(=O)CCN2C(=O)c3ccccc3Sc3ncccc32)c(Cl)c1 | i | i | nt | nt | i | i
COc1ccc(-c2nc3ccccc3nc2-c2ccccc2)cc1 | i | i | i | 21µM | i | i
c1ccc(CN2CCN(Cc3c[nH]c4ccccc34)CC2)cc1 | i | i | i | i | i | i
CN(C)c1ccc(NC(=O)/C=C/c2ccccc2Cl)cc1 | i | i | i | i | i | 1.1µM
Cc1ccc(-c2ccc(/C=N/NC(N)=S)o2)cc1 | i | ? | i | 5.97µM | i | 8.91µM
O=C(NCc1cccnc1)c1ccc(NC(=O)c2ccc(Br)cc2)cc1 | i | i | i | i | i | 45µM
COc1ccccc1NC(=O)CSc1oc(-c2ccc(F)cc2)nc1S(=O)(=O)c1ccc(Br)cc1 | i | i | nt | nt | i | i
Cc1cc(C(=O)N/N=C2\CCCc3ccccc32)c(C)o1 | i | i | i | i | i | i
CCOC(=O)c1sc(N)c(C(N)=O)c1C | nt | i | i | 23.8µM | i | 39.8µM
O=C(C[C@H]1C=C[C@H](NC(=O)Nc2ccccc2F)[C@@H](CO)O1)NCc1ccc(-c2ccccc2)cc1 | nt | nt | i | i | nt | nt
SMILES | BAZ2B block | HP1b binding inh | PI5P4Ka inh | PLK1 PBD inh | JMJD2A Tudor inh | G9a inh
NC(=S)n1[nH]c(-c2ccc([N+](=O)[O-])cc2)c(N=Nc2ccc(O)cc2)c1=O | 50µM | ? | i | ? | ? | 56µM
O=C1Nc2ccccc2Oc2cc(Oc3cccc(Cl)c3)ccc21 | i | i | nt | nt | i | i
CCn1c(COC(=O)CNC(=O)c2ccccc2F)nc2cc(S(=O)(=O)N(C)C)ccc21 | i | i | i | i | i | i[0.501 µM]
O=C(NC1CCCCC1)C(c1cccnc1)N(C(=O)c1csnn1)c1ccccc1F (configuration not stated) | i | i | i | i | i | i
Cc1nnsc1Sc1ccccc1 | i | i | i | 11.9µM | i | i
O=C(Cc1ccccc1)Nc1cccc(S(=O)(=O)N2CCCCCC2)c1 | i | i | i | i | i | i[12.7 µM]
